# Vaccinia Venus = vaccinia inhibition (Venus reporter); Potency, µM (highest dose often 36.5 µM), inactives show top-dose activity change, negative = inhibition, usual class: inhibitors; Vaccinia virus Venus reporter expression, fluorescence; AID 720580; 330,000 compounds, 0.46% hits; calls by dose curve; tested in A549 cells; also: potency is read from the fitted curve at half-maximal effect; nearly all actives have a fitted effect of over 30% in size
# LASV entry inh = blocks Lassa virus binding to or entry into cells; Lassa virus pseudotype entry inhibition, cell reporter; Potency, µM (series often up to 37.9 µM), for the others: at the top dose activity change, negative = inhibition, hits mostly inhibitors; 300,000 compounds, 1.2% hits; AID 540256; calls by dose curve; tested in HEK293 cells; also: potency is read from the fitted curve at half-maximal effect; nearly all actives have a fitted effect of over 50% in size
# HCMV inh = blocks human cytomegalovirus replication. HFF cells, HCMV-luciferase reporter, 72 h; hits give low values. 410,000 compounds, 4.5% hits. activity change, negative = inhibition, % at 57.5 µM; in the data active = activity change below about -60%; inconclusive = no clear call, values can overlap the other calls; inactive = above about -39%
#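 Human foreskin fibroblasts infected with luciferase-reporter HCMV at MOI 1 PFU/cell, compounds at two doses. Luciferase measured 72 h post infection; normalized to buffer-only basal and Salinomycin (10uM) controls.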
# MARV entry inh = blocks Marburg virus binding to or entry into cells | Marburg virus pseudotyped entry inhibition, cell reporter | Potency, µM (titrated, usually from 37.8 µM), inactives show at the highest dose activity change, negative = inhibition, hits mostly inhibitors | 300,000 compounds, 1.8% hits; calls by dose curve; tested in HEK293 cells; also: potency is read from the fitted curve at half-maximal effect
# Vaccinia mCherry = inhibitors of vaccinia virus infection (mCherry reporter signal). Vaccinia virus mCherry reporter infection, fluorescence. Potency, µM (titrated, usually from 36.5 µM), without a hit: at the highest dose activity change, negative = inhibition, actives largely listed as inhibitors. 310,000 compounds, 0.63% hits; calls by dose curve; tested in A549 cells; also: potency is read from the fitted curve at half-maximal effect; nearly all actives have a fitted effect of over 35% in size
# FMDV antiviral = blocks foot and mouth disease virus; FMDV antiviral cell-based qHTS; Potency, µM (top dose mostly 57.9 µM), for inactives: at the highest dose activity change, negative = inhibition, actives largely listed as inhibitors; 410,000 compounds, 1.2% hits; AID 1159524; calls by dose curve; tested in HEK293T cells; also: read-out not given here; potency is read from the fitted curve at half-maximal effect; nearly all actives have a fitted effect of over 45% in size
# * = called active by the depositor; i = inactive; u = inconclusive; x = no result shown; [ ] = another dose, or the depositor's remark. Only some compounds are listed: those with a hit (about 6.5% of all), similar ones and a draw of the others. % is scaled to controls: 0 for no effect and ±100 for the full control effect.
SMILES,Vaccinia Venus,LASV entry inh,HCMV inh,MARV entry inh,Vaccinia mCherry,FMDV antiviral
Nc1ccc(C(=O)N/N=C\c2cc(N=Nc3cccc4ccccc34)ccc2O)cc1,x,u,-102*,16µM*,x,15%
O=C(NC1CCCCC1)c1cnn2c1NC(=C1CC1)C=C2C(F)F,u,x,x,x,-23%,x
CCOC(=O)c1c(-c2ccc(OC)cc2)csc1NC(=O)COc1ccc2c(C)cc(=O)oc2c1,-1%,-6%,-36,0%,-10%,-21%
Clc1ccc(CNC2CCCC2)c(Cl)c1,-8%,-14%,u,-13%,-8%,x
CN(C)c1ccc(NC(=O)Cn2c(SCc3ccc(F)cc3)nc3cccnc32)cc1,-8%,u,5,x,-8%,22%
Cc1ccc(CCNC(=O)CN2C(=O)COc3ccc(S(=O)(=O)N4CCCC4)cc32)cc1,-16%,1%[46.1 µM],-87*,x,i,-7%
CC1=CC2OC3CC4OC(=O)C=CC=CC(C(C)O)OCC(O)C5(C)OC5C(=O)OCC2(CC1O)C4(C)C31CO1 (configuration not stated),x,x,-98*,u,x,x
CCC[C@H]1[C@@H](NS(=O)(=O)c2cccc([N+](=O)[O-])c2)CC[C@@]23CCCN2C(=O)CCC[C@@H]13,x,x,18,x,x,x
O=c1c(-c2cccs2)nc2cnc(N3CCNCC3)nc2n1CCc1ccccc1,x,x,x,x,x,-17%
Oc1ccc(C=NNc2ccccn2)c(O)c1,u,u,-99*,u,u,11%
CCOC(=O)c1cc(-c2ccccc2)n(-c2cccc(C(=O)Nc3ccc(OCC)cc3)c2)c1C,-15%,3%[46.1 µM],-11,x,-14%,-11%
O=C(Nc1ccccc1N1CCCCC1)C1CCN(S(=O)(=O)c2ccccc2C(F)(F)F)CC1,-9%,u,-61*,u,-11%,-21%
COc1ccc(CC(=O)Nc2cccc(SC)c2)cc1OC,-16%,u,-66*,u,i,u
CC(C(=O)Nc1ccccc1-c1ccccc1)N1CCN(C(=O)c2ccccc2)CC1 (configuration not stated),-29%,u,u,u,i,-15%
NC(=O)CN1C(=O)C(O)(CC(=O)/C=C\C=C\c2ccccc2)c2ccccc21 (configuration not stated),u,-10%,-70*,-39%,u,0%
CCOC(=O)c1cnc2c(C(F)(F)F)cccc2c1N1CCOCC1,-30%,-4%,u,-24%,x,32µM*
COc1ccc(N/C(=N/c2nc(C)cc(C)n2)NC(=O)C(C)C)cc1OC,x,x,x,8%,x,x
Cc1sc(N/N=C/c2cccnc2)nc1-c1ccccc1,x,2.9µM*,-65*,u,x,u
CC(C)/C=C1\CCc2c([nH]c3ccccc23)C1=O,-3%,0%[46.1 µM],-70*,6%[46.1 µM],-10%,25%
Cc1ccc(-n2cnc3cc(NCc4cccs4)ccc32)cc1,x,u,0,u,x,6%
Cc1ccc(C(NC(=O)C2CCCCC2)c2c(O)ccc3ccccc23)cc1 (configuration not stated),u,u,-66*,u,-37%,-21%
CC1(C)Cc2nc3oc4c(N(CCO)Cc5ccccc5)ncnc4c3cc2CO1,x,u,u,0%,x,32µM*
COc1ccccc1-c1nnc(NC(C)=O)s1,-6%,-26%,35,-9%,i,6%
COc1ccc(NC(=O)c2[nH]c(C)c(C(C)=O)c2C)cc1S(=O)(=O)N1CCOCC1,-7%,0%,161,8%,-12%,-17%
Cc1ccc(-c2cc3c(N4CCN(c5cc(C)ccc5C)CC4)nccn3n2)cc1,-7%,u,20,u,-8%,-20%
Cc1ccc(CN(Cc2ccco2)C(=O)c2ccccc2Cl)o1,-2%,2%[46.1 µM],-6,6%[46.1 µM],-2%,-13%
COc1ccc(OC)c(-c2cc(Cl)c3c(c2)CC(CNC(=O)C(C)N2CCOCC2)O3)c1 (configuration not stated),8%,x,x,x,-11%,8%
